Assay [1] addresses T1, Ephrin type-B receptor 2 (Homo sapiens) (UniProt P29323).
T1 sequence (whole entry): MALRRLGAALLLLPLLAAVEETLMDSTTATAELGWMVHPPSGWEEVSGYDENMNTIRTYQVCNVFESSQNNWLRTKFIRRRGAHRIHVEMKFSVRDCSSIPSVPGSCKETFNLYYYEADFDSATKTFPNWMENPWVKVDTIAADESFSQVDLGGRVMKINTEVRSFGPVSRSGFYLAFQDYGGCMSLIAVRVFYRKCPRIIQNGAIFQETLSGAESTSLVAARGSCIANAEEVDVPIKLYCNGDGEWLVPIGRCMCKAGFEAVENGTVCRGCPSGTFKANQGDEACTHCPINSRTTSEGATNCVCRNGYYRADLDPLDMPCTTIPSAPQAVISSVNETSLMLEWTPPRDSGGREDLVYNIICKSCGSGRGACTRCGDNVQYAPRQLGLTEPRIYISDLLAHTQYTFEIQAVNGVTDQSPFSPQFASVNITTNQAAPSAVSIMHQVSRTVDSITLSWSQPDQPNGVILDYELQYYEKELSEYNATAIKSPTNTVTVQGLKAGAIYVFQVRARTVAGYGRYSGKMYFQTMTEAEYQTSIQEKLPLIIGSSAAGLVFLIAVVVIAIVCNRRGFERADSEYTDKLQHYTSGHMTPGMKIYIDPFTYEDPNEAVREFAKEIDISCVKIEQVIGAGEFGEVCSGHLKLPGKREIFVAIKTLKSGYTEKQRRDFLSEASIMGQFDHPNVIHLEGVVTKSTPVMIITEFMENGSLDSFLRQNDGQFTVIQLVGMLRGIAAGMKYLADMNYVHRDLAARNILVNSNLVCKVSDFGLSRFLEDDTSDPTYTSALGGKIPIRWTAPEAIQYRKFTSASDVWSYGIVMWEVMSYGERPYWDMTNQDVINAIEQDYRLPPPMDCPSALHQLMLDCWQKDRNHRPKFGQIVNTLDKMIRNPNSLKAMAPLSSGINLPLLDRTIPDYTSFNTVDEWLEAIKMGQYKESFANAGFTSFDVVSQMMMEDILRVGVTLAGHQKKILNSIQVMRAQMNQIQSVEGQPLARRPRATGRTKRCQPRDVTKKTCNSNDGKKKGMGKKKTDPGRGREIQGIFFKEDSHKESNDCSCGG
To be noted: at 1 µM.

In assay [2] the target is T2, Ephrin type-B receptor 3 (Homo sapiens) (UniProt P54753).
T2 sequence (whole entry): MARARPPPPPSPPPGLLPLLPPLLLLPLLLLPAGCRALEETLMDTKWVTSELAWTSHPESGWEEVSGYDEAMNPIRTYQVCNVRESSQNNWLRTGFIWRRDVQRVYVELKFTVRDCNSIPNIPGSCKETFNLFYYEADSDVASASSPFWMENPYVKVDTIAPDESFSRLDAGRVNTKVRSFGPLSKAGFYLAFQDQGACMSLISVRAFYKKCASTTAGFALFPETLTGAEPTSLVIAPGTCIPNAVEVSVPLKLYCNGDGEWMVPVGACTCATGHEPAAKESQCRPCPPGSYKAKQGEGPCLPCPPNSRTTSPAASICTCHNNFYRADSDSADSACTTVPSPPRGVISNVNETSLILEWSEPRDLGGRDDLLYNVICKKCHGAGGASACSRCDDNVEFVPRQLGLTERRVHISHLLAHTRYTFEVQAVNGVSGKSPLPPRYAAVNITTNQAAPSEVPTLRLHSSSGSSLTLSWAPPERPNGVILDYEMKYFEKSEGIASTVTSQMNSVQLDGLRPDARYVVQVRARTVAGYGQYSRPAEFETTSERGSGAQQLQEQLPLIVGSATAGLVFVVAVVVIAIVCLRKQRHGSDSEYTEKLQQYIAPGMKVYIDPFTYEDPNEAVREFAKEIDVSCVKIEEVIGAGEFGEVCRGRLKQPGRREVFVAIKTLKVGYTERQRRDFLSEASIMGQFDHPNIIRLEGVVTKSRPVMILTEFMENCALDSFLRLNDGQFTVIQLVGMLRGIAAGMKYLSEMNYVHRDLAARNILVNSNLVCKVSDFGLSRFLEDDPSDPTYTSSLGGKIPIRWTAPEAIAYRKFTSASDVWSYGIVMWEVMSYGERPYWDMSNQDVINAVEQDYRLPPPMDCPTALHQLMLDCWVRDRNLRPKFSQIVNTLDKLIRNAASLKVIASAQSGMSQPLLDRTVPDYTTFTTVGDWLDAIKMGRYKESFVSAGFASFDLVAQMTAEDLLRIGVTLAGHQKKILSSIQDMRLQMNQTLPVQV
To be noted: at 0.1 µM.

Assay [3] addresses T2, Ephrin type-B receptor 3 (Homo sapiens). To be noted: at 1 µM.
Assay [4] has as its target T3, Ephrin type-B receptor 4 (Homo sapiens) (UniProt P54760).
T3 sequence (whole entry): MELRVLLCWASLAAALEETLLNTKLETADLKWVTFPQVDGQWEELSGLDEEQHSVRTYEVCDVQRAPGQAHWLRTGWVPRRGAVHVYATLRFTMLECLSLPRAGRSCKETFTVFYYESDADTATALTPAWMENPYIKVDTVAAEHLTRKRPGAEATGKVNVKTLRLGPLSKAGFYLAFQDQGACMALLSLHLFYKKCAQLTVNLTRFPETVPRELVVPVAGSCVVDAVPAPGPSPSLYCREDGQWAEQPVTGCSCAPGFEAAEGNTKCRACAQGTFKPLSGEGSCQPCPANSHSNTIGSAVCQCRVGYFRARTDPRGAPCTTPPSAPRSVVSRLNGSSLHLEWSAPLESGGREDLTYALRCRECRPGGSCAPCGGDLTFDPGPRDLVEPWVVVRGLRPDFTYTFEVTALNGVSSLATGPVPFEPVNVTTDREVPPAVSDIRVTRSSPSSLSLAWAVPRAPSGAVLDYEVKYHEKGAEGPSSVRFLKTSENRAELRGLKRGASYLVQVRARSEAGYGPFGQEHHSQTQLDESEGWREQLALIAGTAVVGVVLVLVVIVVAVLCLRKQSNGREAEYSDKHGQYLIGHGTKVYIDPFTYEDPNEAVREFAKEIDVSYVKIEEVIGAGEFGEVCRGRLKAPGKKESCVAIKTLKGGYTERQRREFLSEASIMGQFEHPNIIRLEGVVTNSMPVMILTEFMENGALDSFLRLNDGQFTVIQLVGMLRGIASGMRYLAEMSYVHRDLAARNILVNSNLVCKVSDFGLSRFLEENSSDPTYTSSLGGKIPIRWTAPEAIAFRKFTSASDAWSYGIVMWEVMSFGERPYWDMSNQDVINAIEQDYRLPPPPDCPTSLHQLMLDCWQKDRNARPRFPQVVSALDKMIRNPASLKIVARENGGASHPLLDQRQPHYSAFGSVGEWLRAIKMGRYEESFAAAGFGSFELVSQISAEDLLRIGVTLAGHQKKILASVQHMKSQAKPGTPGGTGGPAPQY
To be noted: at 0.1 µM.

The target of assay [5] is T3, Ephrin type-B receptor 4 (Homo sapiens). To be noted: at 1 µM.
Assay [6] has as its target Receptor tyrosine-protein kinase erbB-2 (Homo sapiens) (UniProt P04626). To be noted: at 0.1 µM.
Assay [7] has the same target. To be noted: at 1 µM.
In assay [8] the target is Receptor tyrosine-protein kinase erbB-4 (Homo sapiens) (UniProt Q15303). To be noted: at 0.1 µM.
The target is the same in assay [9]. To be noted: at 1 µM.
Assay [10] addresses Tyrosine-protein kinase Fer (Homo sapiens) (UniProt P16591). To be noted: at 0.1 µM.
Assay [11] has the same target. To be noted: at 1 µM.
The target of assay [12] is Tyrosine-protein kinase Fes/Fps (Homo sapiens) (UniProt P07332). To be noted: at 0.1 µM.
The target is the same in assay [13]. To be noted: at 1 µM.
Assay [14] concerns the target Fibroblast growth factor receptor 1 (Homo sapiens) (UniProt P11362). To be noted: at 0.1 µM.
Assay [15] shares this target. To be noted: at 1 µM.
The target of assay [16] is Fibroblast growth factor receptor 2 (Homo sapiens) (UniProt P21802). To be noted: at 0.1 µM.
Assay [17] shares this target. To be noted: at 1 µM.
In assay [18] the target is Fibroblast growth factor receptor 3 (Homo sapiens) (UniProt P22607). To be noted: at 0.1 µM.
For assay [19] the target is unchanged. To be noted: at 1 µM.
Assay [20] concerns the target Fibroblast growth factor receptor 4 (Homo sapiens) (UniProt P22455). To be noted: at 0.1 µM.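 Also: values are mean percent inhibition of FGFR4.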

The text below walks through data of ChEMBL document CHEMBL1961873, “Compounds: GSK PKIS; Assays: Nanosyn kinase panel” (2012).

As usually defined, the inhibition is the relative decrease from the control value, in per cent.

Receptor tyrosine-protein kinase erbB-4 (Homo sapiens), sequence (Q15303 whole entry): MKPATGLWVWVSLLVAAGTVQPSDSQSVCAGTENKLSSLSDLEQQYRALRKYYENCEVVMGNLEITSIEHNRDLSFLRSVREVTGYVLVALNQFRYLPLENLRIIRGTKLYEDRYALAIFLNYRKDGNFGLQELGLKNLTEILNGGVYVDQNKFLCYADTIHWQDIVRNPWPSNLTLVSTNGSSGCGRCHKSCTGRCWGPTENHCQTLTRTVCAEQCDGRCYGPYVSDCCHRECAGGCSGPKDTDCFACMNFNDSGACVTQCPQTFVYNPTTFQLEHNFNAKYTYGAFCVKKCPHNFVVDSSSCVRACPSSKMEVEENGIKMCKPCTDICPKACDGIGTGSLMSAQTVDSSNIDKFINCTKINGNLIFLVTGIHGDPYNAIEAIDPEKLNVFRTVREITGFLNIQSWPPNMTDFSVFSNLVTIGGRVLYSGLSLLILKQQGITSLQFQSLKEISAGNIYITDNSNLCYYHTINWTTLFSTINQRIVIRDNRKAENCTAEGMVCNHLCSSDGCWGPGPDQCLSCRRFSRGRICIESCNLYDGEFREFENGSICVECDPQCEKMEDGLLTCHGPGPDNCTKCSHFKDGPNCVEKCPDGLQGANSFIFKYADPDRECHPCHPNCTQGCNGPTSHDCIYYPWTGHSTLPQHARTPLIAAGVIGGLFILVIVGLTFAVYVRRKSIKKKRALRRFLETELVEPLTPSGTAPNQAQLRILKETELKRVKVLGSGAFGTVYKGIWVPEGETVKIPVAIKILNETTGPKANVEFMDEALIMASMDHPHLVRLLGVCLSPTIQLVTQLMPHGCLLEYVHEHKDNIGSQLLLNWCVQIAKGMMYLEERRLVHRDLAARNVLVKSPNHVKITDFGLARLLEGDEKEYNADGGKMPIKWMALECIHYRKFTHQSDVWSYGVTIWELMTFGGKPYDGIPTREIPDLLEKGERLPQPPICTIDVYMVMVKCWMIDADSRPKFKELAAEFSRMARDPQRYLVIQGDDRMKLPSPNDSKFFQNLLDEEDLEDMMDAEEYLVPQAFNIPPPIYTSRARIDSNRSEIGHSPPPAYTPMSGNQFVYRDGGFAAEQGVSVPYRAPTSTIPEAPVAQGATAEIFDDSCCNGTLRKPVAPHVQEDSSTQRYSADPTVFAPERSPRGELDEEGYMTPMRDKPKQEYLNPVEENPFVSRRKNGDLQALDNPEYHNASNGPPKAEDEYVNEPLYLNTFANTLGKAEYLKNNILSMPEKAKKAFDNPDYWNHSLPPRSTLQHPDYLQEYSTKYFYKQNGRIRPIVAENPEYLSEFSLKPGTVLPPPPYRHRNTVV
Receptor tyrosine-protein kinase erbB-2 (Homo sapiens), sequence (P04626 whole entry): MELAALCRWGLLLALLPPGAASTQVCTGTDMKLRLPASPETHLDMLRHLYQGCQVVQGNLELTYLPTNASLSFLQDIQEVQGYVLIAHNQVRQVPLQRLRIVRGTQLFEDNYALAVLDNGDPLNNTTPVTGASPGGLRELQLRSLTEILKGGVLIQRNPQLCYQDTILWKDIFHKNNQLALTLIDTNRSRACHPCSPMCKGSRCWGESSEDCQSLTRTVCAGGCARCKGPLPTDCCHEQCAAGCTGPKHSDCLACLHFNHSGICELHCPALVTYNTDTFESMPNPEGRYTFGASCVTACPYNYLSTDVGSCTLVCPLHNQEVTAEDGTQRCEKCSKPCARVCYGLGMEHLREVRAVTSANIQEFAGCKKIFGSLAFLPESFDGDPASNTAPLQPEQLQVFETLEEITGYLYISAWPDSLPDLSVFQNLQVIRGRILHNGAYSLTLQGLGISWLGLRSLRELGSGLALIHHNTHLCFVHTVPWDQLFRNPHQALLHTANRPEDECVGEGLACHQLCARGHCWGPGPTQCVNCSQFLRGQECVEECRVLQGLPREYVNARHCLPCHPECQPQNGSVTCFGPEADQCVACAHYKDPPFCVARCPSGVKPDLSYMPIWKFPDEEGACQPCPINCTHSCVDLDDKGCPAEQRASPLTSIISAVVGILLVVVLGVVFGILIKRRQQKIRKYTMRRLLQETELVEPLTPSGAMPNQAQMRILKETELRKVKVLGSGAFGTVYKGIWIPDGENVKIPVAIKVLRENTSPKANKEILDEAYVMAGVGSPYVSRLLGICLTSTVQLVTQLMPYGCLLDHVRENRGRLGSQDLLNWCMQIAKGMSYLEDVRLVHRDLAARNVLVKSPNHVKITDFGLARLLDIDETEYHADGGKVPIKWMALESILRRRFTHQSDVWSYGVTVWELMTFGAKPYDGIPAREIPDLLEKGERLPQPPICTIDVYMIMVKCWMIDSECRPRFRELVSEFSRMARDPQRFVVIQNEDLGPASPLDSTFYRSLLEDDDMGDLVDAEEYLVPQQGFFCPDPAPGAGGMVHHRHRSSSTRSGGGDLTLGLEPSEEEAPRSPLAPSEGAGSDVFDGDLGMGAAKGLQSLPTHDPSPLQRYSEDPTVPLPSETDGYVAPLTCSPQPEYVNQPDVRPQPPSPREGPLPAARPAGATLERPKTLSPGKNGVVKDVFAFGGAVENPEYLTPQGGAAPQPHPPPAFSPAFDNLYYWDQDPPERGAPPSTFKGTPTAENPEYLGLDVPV
Fibroblast growth factor receptor 3 (Homo sapiens), sequence (P22607 23-806 limits assumed): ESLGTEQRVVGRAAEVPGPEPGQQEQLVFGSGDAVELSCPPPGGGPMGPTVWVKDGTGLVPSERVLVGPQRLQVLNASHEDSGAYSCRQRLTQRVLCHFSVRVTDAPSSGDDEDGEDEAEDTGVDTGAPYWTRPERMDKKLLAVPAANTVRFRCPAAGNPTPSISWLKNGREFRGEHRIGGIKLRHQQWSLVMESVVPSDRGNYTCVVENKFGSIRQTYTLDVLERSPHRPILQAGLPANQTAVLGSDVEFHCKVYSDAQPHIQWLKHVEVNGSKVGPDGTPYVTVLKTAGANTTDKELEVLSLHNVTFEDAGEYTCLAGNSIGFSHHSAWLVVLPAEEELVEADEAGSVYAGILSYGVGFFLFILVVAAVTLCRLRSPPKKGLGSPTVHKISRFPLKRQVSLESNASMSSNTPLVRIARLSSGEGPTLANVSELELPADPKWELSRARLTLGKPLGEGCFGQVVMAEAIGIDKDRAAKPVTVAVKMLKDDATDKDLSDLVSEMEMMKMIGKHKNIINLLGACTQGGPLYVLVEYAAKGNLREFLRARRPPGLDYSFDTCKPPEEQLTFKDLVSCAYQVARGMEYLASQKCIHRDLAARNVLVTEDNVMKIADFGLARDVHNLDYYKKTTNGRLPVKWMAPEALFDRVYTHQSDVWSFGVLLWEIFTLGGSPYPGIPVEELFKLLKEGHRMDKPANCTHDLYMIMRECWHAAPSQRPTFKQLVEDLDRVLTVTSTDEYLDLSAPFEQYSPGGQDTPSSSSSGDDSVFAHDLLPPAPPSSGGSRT
Fibroblast growth factor receptor 4 (Homo sapiens), sequence (P22455 22-802 limits assumed): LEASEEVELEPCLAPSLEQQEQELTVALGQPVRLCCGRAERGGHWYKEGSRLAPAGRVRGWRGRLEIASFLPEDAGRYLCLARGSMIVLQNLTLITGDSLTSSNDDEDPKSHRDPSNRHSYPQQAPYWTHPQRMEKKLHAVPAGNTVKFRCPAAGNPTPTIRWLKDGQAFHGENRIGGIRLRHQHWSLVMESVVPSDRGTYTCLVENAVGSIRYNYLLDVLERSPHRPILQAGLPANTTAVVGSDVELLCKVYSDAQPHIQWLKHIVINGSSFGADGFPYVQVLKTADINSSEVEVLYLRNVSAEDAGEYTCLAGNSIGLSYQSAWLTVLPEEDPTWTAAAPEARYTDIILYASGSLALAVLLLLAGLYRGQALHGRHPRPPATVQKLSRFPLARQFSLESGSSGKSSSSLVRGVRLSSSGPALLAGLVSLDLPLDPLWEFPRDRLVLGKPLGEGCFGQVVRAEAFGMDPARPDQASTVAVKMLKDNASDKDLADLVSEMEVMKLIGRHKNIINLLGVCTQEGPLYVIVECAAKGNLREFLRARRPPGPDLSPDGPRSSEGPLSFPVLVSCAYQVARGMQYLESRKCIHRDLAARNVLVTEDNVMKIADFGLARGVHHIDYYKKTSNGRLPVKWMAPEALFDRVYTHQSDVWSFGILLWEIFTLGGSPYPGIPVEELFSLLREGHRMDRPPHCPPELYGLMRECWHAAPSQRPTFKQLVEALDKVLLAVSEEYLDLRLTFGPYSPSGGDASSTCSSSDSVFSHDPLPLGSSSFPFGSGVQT
Tyrosine-protein kinase Fer (Homo sapiens), sequence (P16591 whole entry, looked up): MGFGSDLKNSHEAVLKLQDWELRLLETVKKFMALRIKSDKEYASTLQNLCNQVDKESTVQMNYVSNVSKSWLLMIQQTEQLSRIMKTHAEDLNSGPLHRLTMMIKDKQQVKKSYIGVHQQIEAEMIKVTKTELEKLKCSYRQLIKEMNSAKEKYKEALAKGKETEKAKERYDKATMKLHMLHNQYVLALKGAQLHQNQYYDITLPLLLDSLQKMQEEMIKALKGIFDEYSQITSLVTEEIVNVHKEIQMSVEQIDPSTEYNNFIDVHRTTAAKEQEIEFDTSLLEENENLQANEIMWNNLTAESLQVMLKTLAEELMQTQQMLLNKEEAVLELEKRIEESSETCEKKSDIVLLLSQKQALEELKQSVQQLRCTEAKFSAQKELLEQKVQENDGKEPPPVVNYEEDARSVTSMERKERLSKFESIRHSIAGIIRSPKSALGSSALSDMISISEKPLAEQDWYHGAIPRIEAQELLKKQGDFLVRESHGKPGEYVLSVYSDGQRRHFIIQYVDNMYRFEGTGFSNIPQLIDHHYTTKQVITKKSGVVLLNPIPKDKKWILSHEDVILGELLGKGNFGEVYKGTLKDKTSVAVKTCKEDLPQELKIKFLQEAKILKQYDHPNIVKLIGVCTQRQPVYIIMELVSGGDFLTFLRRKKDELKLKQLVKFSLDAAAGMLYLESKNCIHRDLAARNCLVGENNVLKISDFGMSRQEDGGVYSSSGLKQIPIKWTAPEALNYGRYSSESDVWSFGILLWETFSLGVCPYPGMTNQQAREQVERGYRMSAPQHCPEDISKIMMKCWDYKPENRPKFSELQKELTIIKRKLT

Consider `Fc1cccc(COc2ccc(Nc3ncnc4sc(-c5cccs5)cc34)cc2Cl)c1`, for which the inhibition amounted to 2.33% in assay [1]; 0.38% in assay [2]; 2.19% in assay [3]; 1.37% in [4]; 1.29% in [5]; 1.07% in assay [6]. The inhibition is 3.46% in assay [7]; 5.25% in [8]; 31.8% in assay [9]; 5.4% in [10]; 9.05% in [11]; 0.45% in [12]. Further, the inhibition in assay [13] was 0.01%; in [14] it was 4.36%; in [15] it was 5.02%; in assay [16], 2.92%; in assay [17], 3.32%; in assay [18] it was 0.4%. The values for the inhibition in assay [19] and in assay [20] were 6.81% and 0.35%, respectively.
With `CC1=C(C(=O)Nc2ccc3[nH]ncc3c2)C(c2ccc(F)cc2)NC(=O)N1` (stereo not given), the inhibition is 5.02% in assay [1]; 3.4% in assay [2]; 1.2% in [3]; -1.65% in [4]; 0.92% in [5]; -0.29% in assay [6]. In addition, the inhibition in assay [7] is -0.74%; in [8], 4.16%; in assay [9], 5.19%; in assay [10], 0.09%; in assay [11], 2.17%; in [12], 0.59%. In addition, the inhibition in [13] was 0.3%; in [14], -0.9%; in [15], 6.58%; in [16] it was 3.51%; in assay [17], 18.4%; in assay [18], 4.3%. Further, the inhibition in [19] was 14.7%; in [20], 1.22%.
With `Nc1ncnc2occ(-c3ccc(NC(=O)Nc4cc(C(F)(F)F)cc(C(F)(F)F)c4)cc3)c12`, the inhibition was 68.2% in assay [1]; 6.66% in [2]; 27.9% in [3]; 9.24% in assay [4]; 41.4% in assay [5]; -1.28% in [6]. In addition, the inhibition in assay [7] is -3.43%; in assay [8], 9.75%; in assay [9], 5.89%; in [10], 1.71%; in assay [11], 22%; in assay [12] it was 1.31%. The inhibition in assay [13] is 4.84%; in assay [14], 9.08%; in assay [15], 43.7%; in assay [16] it was 23.3%; in assay [17], 68.8%; in [18], 10.8%. Besides, the inhibition in [19] amounted to 52.8%; in assay [20], 3.02%.
For the molecule `CCCN1CCC=C(c2ccc(Nc3nc(Nc4ccccc4C(N)=O)c4cc[nH]c4n3)c(C)c2)C1`, the inhibition in [1] amounted to 8.88%; in assay [2], 1.76%; in assay [3], 2.4%; in assay [4], 2.74%; in assay [5], 3.5%; in assay [6] it was 2.98%. The inhibition was determined as 3.15% in [7]; 7.5% in [8]; 27.7% in assay [9]; 12.8% in assay [10]; 68.7% in assay [11]; 16.5% in assay [12]. Further, the inhibition in [13] was 57.3%; in assay [14] it was 1.72%; in [15], 7.09%; in assay [16] it was 6.37%; in assay [17] it was 7.35%; in assay [18] it was 6.92%. The inhibition was determined as 6.81% in [19] and 3.01% in assay [20].
As to `Cn1cc(C=C2C(=O)Nc3cccnc32)c2ccccc21`, the inhibition is 12% in [1]; 4.59% in assay [2]; -0.71% in assay [3]; 0.9% in assay [4]; 5.16% in assay [5]; 0.95% in [6]. In addition, the inhibition in assay [7] came to 3.11%; in [8] it was 9.66%; in assay [9], 9.14%; in [10], 0.48%; in [11], 20.8%; in assay [12], 1.69%. The inhibition in assay [13] stood at 2.19%; in assay [14], 6.57%; in [15], 17.3%; in [16] it was 9.78%; in assay [17], 42.2%; in assay [18], 11.2%. For the same molecule, the inhibition in assay [19] is 47.8%; in assay [20], 2.46%.
For the molecule `O=C1NC(=O)C(c2ccc(Cl)cc2)=C1Nc1ccc(Cl)c(C(=O)O)c1`, the inhibition in assay [1] was 1.8%; in [2], -6.22%; in [3], -1.9%; in assay [4], -0.68%; in [5] it was -1.57%; in assay [6], -2.94%. In addition, the inhibition was -3.13% in assay [7]; -7.86% in [8]; -9.87% in assay [9]; 1.93% in [10]; 1.58% in assay [11]; -3.1% in assay [12]. Moreover, the inhibition in assay [13] is -3%; in assay [14], -0.91%; in assay [15], 2.2%; in assay [16], -2.69%; in assay [17], 2.13%; in [18], 1.31%. Moreover, the values for the inhibition in assay [19] and in assay [20] were 2.66% and -0.4%, respectively.
